Screening data (PubChem BioAssay)
Sampled rows, rich in hits. Any-hit rate of the full collection: about 3.2%.
PAX8 reporter – PAX8 transcriptional activity inhibition; RMG-I TPO-luciferase reporter, SteadyGlo, 24 h; inhibition, % at 12.6 µM; 360,000 compounds, 1.2% hits; AID 652154;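 active means mean replicate inhibition at least 60% with every replicate also reaching 60%; inconclusive means only one of the two criteria is met; inactive means mean below 60% and not all replicates reaching 60%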;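 further: luciferase light reporting Pax8 driven TPO promoter activity; plate controls were median of neutral control wells for no effect and mitoxantrone controls for full effect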
EBV LMP1 NFkB – Epstein-Barr LMP1 NF-kappaB reporter inhibition. LMP1-induced NF-kappaB luciferase reporter cells, luminescence. inhibition, % at 12.5 µM. 350,000 compounds, 0.69% hits; in the data active means inhibition above about 41%; inconclusive means no clear call, values can overlap the other calls;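 further: 0% = neutral control wells and 100% = reference inhibitor control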
LGR2 inh – Drosophila LGR2 receptor signaling inhibition; inhibition, % at 9.99 µM; 380,000 compounds, 0.35% hits; HEK293 LGR2, CRE-luciferase, bursicon-stimulated, 4 h;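 active means drop in luminescence signal, shown as inhibition above about 50% in the replicate tests, limit read from the data, passing the limit was not always enough; inconclusive means probably only some replicates passing the limit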;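 further: agonist challenge used bursicon conditioned medium at about half maximal strength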
TWEAK-Fn14 inh – blocks TWEAK-Fn14 interaction in a reporter cell assay. TWEAK-stimulated Fn14 reporter cells, luciferase luminescence, 8 h. inhibition, % at 10 µM. 360,000 compounds, 2% hits. AID 1159606; in the data active means inhibition above about 50%
TROY NFkB inh – inhibitors of TROY-dependent NF-kB signaling. 360,000 compounds, 0.98% hits. inhibition, % at 10 µM. Q293 LMP1-TROYcd NF-kB luciferase reporter, 4 h;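 active means compounds whose plate-normalised and pattern-corrected inhibition of the luciferase reporter signal at the single screening dose is 50% or more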
EWS-Fli block – EWS/Fli transcriptional activity inhibition; A673 NR0B1-luciferase reporter, viability-normalised; inhibition, % at 12.6 µM; 350,000 compounds, 0.67% hits;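 active means mean inhibition of at least 50% after viability correction, with every replicate also passing that limit; inconclusive means mean reaches 50% but only one of two replicates passes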;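 further: firefly luciferase signal divided by Alamar Blue viability fluorescence both relative to DMSO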
* marks the source's active call; other numbers are inactive results; ? = inconclusive; . = no result given; ! = a repeat was not active.

SMILES	PAX8 reporter	EBV LMP1 NFkB	LGR2 inh	TWEAK-Fn14 inh	TROY NFkB inh	EWS-Fli block
CC(C)(C)NC(=O)C(c1ccc(C#N)cc1)n1c(=O)c(-c2cc3ccccc3[nH]2)nc2ccccc21 (stereo not given)	65.3*	.	-11.8	.	.	17.3
C[C@@H](C(=O)N(C)C[C@@H]1OCc2ccccc2-c2ccccc2C(=O)N([C@@H](C)CO)C[C@@H]1C)c1ccccc1	10.7	.	-0.3	.	.	3.0
Cc1noc(C)c1NC(=O)Nc1ccc2c(c1)CC(=O)N([C@H](C)CO)C[C@@H](C)[C@H](CN(C)S(=O)(=O)c1ccccc1)O2	-39.9	.	0.4	.	.	-7.3
N#C[C@@H]1[C@H](c2ccc(C3=CCCCC3)cc2)[C@@H](CO)N1S(=O)(=O)c1cccc(F)c1	-1.8	.	-13.8	.	.	-5.9
COCC(=O)N1[C@H](CO)[C@@H]2c3ccccc3N(C(=O)c3ccccc3)C[C@@H]21	-9.5	.	-15.3	.	.	2.9
Cc1noc(C)c1NC(=O)N(C)C[C@H]1OCCCC[C@@H](C)Oc2ccc(NS(=O)(=O)c3c(C)noc3C)cc2C(=O)N([C@@H](C)CO)C[C@H]1C	9.9	.	7.8	.	.	-1.6
Cc1ccnc(NC(=O)/C=C/c2ccccc2Cl)c1	13.8	-27.6	25.2	64.5*	37.9	28.3
CCOC(=O)c1ccc(NC(=O)NCCc2cnc[nH]2)cc1	6.5	-5.0	-5.3	60.1*	0.0	-23.6
C[C@@H]1CN([C@H](C)CO)C(=O)Cc2cc(NC(=O)c3ccncc3)ccc2O[C@@H]1CN(C)S(=O)(=O)c1ccccc1	-8.6	.	-4.9	.	.	-1.5
C[C@@H]1CN([C@@H](C)CO)C(=O)c2cc(NC(=O)Nc3cccc4ccccc34)ccc2O[C@@H]1CN(C)CC1CCCCC1	.	.	-20.7	.	.	76.9*
O=C(C[C@@H]1CC[C@@H]2[C@H](COC[C@H](O)CN2S(=O)(=O)c2ccccc2Cl)O1)N1CCC(Cc2ccccc2)CC1	78.5*	.	-2.5	.	.	10.6
C[C@@H]1CCCCO[C@@H](CN(C)Cc2ccc(C(F)(F)F)cc2)[C@@H](C)CN([C@@H](C)CO)C(=O)c2cc(NS(=O)(=O)c3ccc(F)cc3)ccc2O1	86.1*	.	6.8	.	.	-0.5
COc1ccc(S(=O)(=O)Nc2ccc3c(c2)C(=O)N([C@@H](C)CO)C[C@H](C)[C@@H](CN(C)C(=O)NC(C)C)OCCCC[C@@H](C)O3)cc1	-9.7	.	-3.2	.	.	-3.2
Cc1cccc(S(=O)(=O)N[C@@H]2CC[C@H](CCNC(=O)CCN3CCCCC3)O[C@@H]2CO)c1	-5.9	.	2.8	.	.	0.3
COCC(=O)N1[C@H](C#N)[C@H](c2ccc(-c3cccnc3)cc2)[C@@H]1CO	-7.9	.	-2.0	.	.	-6.0
CCOc1ccc(NC(=O)CN(C)C(=O)c2cc(C)on2)cc1OCC	4.9	7.4	-3.3	6.9	13.8	-10.5
COc1ccc(S(=O)(=O)N(C)C[C@H]2OCCCC[C@H](C)Oc3ccc(NS(C)(=O)=O)cc3C(=O)N([C@H](C)CO)C[C@H]2C)cc1	-1.4	.	-5.7	.	.	-10.9
N#CC1=C(N)N2C(=C(C#N)C1c1cccc(Br)c1)Nc1ccccc12 (stereo not given)	-7.6	51.8*	26.2	94.3*	72.5*	36.0
CCCCN1C(C)=CC(=C2C(=O)c3ccccc3C2=O)C=C1C	-1.7	3.5	60.3*	53.4*	59.6*	-51.4
NC(=O)COC(=O)CC1CC2CCC1C2 (stereo not given)	11.5	-4.9	19.1	1.8	3.0	0.9
O=C(CSc1ccc(-c2ccc3c(c2)OCO3)nn1)Nc1nccs1	-31.4	-14.2	-4.6	-8.3	-11.6	-7.6
O=C(Oc1cncc(Cl)c1)c1ccco1	.	3.8	.	-6.9	-1.6	.
Cc1ccc(C)c(Nc2cc(C)nc(-c3ccccc3O)n2)c1	13.5	14.5	3.9	9.3	9.0	61.6*
COc1ccc(/C(N)=N/OC(=O)CN(C)S(=O)(=O)c2ccc(C)cc2)cc1	-0.2	-12.4	8.5	68.3*	17.4	9.1
Cc1c(C)c2ccc(OCC(=O)Nc3nccs3)cc2oc1=O	-97.4	9.4	55.5*	90.5*	47.6	.
SMILES	PAX8 reporter	EBV LMP1 NFkB	LGR2 inh	TWEAK-Fn14 inh	TROY NFkB inh	EWS-Fli block
CO[C@H]1CN(C)C(=O)c2ccc(NC(C)=O)cc2OC[C@@H](C)N(Cc2ccccc2F)C[C@@H]1C	2.7	.	8.8	.	.	8.9
C[C@H](CO)N1C[C@H](C)[C@H](CN(C)Cc2ccc(C(=O)O)cc2)Oc2ccc(NC(=O)Cn3cnnn3)cc2C1=O	.	.	6.5	.	.	2.0
Cc1cc(OCc2nc(N)nc(N)c2-c2ccc(Cl)c(Cl)c2)ccc1[N+](=O)[O-]	43.8	2.5	21.9	30.3	14.8	63.5*
Cc1ccc(-c2nnn(CC(=O)N(c3ccc(F)cc3)C(C(=O)NC3CCCC3)c3ccncc3)n2)o1 (stereo not given)	0.2	2.3	-8.0	44.2	9.4	-0.6
Cc1ccc2c(Cl)cc(Cl)c(O)c2n1	8.8	39.9	11.4	100.7*	35.8	6.4
COc1ccc(-c2ccc(C3[C@H]4CNC[C@@H]3N4C(=O)Nc3cccc(OC)c3)cc2)cc1 (stereo not given in full)	0.3	.	-14.4	.	.	58.9*!
O=C1C(=Cc2ccccn2)CCc2ccccc21	1.6	-2.1	4.6	53.7*	-24.5	-43.6
CCOC(=O)c1sc(NC(=O)c2cc(-c3ccccc3)nc3ccccc23)c(C#N)c1C	.	25.3	.	61.9*	63.4*	.
COc1ccc(CN(C)C[C@H]2OCCCC[C@@H](C)Oc3ccc(NS(=O)(=O)c4ccc(C)cc4)cc3C(=O)N([C@H](C)CO)C[C@@H]2C)cc1	-1.8	.	6.0	.	.	-7.8
CC(C)(C)SCCNC(=O)c1ccccc1	.	-14.2	.	5.7	-53.1	.
COc1ccccc1N(CC(=O)Nc1ccc(S(=O)(=O)N2CCOCC2)cc1)S(C)(=O)=O	9.8	3.6	8.4	-2.1	21.1	5.6
Cc1ccc(-n2nnnc2-c2nc3ccccc3s2)cc1	-4.9	-2.8	-1.8	24.4	-8.6	.
COc1cccc(CNc2nc3cc(-c4ccsc4)sc3c(=O)n2C)c1OC	35.4	.	-15.3	81.8*	39.8	17.6
CCOC(=O)c1sc(NC(=O)Nc2ccc(Cl)cc2)cc1C	-25.0	1.4	.	66.7*	18.2	.
COc1cccc(-c2nc(NC3CCCC3)c3ccccc3n2)c1O	8.0	1.9	-5.8	-1.9	70.5*	11.8
COc1ccc(-c2cc(C(=O)Nc3cccc(S(=O)(=O)NCc4ccco4)c3)c3ccccc3n2)cc1OC	69.6*	8.7	9.5	12.6	-25.4	2.0
O=C(c1cc(-c2ccc(Cl)cc2)on1)N1CCOCC1	.	3.9	-13.8	51.4*	8.0	.
CCN1[C@H](C(=O)NCCN2CCCCC2)[C@@H](CO)[C@@H]2Cn3c(ccc(-c4ccc(OC)cc4)c3=O)[C@@H]21	.	.	0.9	.	.	2.2
O=C1C(C=Nc2ccccc2O)=C(O)c2ccccc21	.	-5.1	64.8*	43.6	8.3	-65.7
